Measured values reported in the supplement of paper PMC10849652.
Of roughly 8,800 targets only a part is listed; those with a hit were picked by preference. About 0.5% of all pairs of compound and target were hits. Values without a mark were called inactive.

What was measured:
Assay in all cases: log2 fold change, soluble protein after heating vs DMSO (PISA); higher = thermal stabilisation; K562 lysate, 10 uM; active = over 0.2 and 3.5 SD of the protein, either way, in both replicates (recomputed)
[1] = compound: C1=CC=C(C=C1)[C@H](COC2=CC3=C(C=C2)NC(=O)N3)NC(=O)C4=CC=CN(C4=O)CC5=CC(=C(C=C5)F)F
In short: (§1)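 Log-two fold change in thermal stability relative to solvent controls is reported from duplicates. For each sample, crude K562 extract from dounce-homogenised pellets in PBS pH 7.4 with 1 mM MgCl2, at 1 mg/mL protein, was treated with 10 μM compound for 30 min. Aliquots heated for 3 min across 48°C-58°C were pooled, brought to 0.5% NP-40 at 4°C and cleared at 21,000xg for 90 min. The supernatant was quantified by TMTpro 16plex LC-MS/MS with channel sums equalised.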

[2] = compound: CC1=C(SC2=C1C(=N[C@H](C3=NN=C(N32)C)CC(=O)N)C4=CC=C(C=C4)Cl)C
In short: as §1

[3] = compound: CC1=C2C(=CC=C1)N=C(N(C2=O)C3=CC=CC=C3C)CN4C=NC5=C(N=CN=C54)N
In short: as §1

[4] = compound: Cc1sc2c(c1C)C(c1ccc(Cl)cc1)=N[C@@H](CC(=O)OC(C)(C)C)c1nnc(C)n1-2
In short: as §1

[5] = compound: c1ccc([C@@H]2C[C@H]2NC2CCNCC2)cc1
In short: as §1

Sequence of UniProt Q8TDD1 (Q8TDD1 whole entry, looked up): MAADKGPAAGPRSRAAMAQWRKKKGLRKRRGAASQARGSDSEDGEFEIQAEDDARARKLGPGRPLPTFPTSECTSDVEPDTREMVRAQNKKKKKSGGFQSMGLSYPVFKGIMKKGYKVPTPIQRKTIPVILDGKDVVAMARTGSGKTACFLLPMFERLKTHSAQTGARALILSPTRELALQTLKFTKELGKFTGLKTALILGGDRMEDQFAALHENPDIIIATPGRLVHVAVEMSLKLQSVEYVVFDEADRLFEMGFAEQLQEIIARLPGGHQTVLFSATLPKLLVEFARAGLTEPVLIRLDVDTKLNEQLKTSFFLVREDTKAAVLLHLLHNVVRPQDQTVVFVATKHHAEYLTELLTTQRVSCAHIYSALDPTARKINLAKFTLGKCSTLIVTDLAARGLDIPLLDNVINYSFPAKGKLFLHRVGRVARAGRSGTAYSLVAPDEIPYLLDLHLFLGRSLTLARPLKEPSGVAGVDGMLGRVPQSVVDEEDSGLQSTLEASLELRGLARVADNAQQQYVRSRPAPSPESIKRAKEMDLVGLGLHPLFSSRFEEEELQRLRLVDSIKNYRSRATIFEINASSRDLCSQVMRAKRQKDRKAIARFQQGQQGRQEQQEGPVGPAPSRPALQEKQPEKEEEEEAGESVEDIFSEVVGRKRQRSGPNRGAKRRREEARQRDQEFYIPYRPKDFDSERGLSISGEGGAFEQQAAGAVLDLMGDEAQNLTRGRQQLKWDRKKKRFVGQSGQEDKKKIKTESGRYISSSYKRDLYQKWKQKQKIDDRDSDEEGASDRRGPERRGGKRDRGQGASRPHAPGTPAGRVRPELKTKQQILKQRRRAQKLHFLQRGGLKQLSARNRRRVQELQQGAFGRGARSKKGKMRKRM
Sequence of UniProt Q8IWF6 (Q8IWF6 whole entry, looked up): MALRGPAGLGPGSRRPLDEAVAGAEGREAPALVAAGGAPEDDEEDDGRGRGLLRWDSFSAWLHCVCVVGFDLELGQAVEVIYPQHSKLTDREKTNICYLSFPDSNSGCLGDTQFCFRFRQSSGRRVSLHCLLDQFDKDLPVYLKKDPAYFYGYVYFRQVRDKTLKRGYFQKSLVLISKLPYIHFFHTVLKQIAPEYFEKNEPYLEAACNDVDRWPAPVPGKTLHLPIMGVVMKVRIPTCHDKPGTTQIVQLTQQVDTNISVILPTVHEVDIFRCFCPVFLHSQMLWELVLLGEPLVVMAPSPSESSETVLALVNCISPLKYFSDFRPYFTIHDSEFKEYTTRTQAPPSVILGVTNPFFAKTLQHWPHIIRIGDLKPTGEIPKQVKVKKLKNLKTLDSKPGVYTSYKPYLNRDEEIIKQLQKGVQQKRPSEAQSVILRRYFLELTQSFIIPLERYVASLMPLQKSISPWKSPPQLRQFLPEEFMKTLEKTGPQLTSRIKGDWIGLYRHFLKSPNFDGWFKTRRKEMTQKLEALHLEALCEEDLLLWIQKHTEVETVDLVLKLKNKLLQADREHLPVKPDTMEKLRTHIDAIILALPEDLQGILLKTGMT
Sequence of UniProt Q14746 (Q14746 whole entry, looked up): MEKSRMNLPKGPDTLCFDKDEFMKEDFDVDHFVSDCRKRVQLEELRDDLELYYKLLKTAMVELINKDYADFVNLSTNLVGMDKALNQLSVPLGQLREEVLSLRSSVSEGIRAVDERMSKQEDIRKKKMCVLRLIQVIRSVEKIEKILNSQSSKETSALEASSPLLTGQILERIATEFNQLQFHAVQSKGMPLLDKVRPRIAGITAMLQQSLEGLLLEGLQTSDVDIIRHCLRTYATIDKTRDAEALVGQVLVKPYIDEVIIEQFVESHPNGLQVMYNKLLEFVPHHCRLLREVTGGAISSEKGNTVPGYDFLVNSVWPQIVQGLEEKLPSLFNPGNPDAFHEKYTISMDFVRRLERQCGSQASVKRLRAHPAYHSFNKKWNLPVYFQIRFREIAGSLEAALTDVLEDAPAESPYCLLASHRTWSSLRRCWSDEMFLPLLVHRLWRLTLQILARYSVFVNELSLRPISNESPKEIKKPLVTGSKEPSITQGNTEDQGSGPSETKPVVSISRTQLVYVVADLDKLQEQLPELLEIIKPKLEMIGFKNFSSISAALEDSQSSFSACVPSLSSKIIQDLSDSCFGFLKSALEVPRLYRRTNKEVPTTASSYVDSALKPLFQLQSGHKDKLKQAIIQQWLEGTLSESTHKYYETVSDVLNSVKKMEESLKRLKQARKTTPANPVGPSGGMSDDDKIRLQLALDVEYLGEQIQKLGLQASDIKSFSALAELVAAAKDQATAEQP
Sequence of UniProt Q92466 (Q92466 whole entry, looked up): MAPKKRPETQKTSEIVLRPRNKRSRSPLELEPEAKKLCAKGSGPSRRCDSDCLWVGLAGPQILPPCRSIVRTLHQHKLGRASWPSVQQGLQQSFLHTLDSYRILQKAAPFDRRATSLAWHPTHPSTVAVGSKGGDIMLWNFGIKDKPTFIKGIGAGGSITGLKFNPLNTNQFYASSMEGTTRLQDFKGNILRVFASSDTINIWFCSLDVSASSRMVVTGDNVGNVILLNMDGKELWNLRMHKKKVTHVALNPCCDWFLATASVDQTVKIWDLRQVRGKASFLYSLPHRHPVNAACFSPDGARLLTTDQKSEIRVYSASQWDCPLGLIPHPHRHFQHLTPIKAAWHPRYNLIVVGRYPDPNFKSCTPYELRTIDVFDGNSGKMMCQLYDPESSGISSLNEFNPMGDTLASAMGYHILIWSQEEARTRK
Sequence of UniProt Q9NZN8 (Q9NZN8 whole entry, looked up): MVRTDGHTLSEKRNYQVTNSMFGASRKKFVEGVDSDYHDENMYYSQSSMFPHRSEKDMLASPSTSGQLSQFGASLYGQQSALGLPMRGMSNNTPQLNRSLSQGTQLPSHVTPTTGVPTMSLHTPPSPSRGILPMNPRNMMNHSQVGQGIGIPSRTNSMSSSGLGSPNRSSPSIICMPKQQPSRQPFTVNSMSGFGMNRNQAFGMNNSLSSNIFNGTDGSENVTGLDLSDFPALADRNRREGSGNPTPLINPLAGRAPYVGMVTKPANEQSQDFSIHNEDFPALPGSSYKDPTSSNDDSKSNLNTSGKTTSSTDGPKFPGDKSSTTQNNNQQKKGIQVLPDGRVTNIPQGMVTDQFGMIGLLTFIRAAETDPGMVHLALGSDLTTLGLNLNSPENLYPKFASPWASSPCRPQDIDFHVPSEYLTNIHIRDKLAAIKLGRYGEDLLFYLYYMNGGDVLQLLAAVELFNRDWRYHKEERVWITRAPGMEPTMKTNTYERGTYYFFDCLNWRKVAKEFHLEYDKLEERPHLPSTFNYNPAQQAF
Sequence of UniProt Q96KP4 (Q96KP4 whole entry, looked up): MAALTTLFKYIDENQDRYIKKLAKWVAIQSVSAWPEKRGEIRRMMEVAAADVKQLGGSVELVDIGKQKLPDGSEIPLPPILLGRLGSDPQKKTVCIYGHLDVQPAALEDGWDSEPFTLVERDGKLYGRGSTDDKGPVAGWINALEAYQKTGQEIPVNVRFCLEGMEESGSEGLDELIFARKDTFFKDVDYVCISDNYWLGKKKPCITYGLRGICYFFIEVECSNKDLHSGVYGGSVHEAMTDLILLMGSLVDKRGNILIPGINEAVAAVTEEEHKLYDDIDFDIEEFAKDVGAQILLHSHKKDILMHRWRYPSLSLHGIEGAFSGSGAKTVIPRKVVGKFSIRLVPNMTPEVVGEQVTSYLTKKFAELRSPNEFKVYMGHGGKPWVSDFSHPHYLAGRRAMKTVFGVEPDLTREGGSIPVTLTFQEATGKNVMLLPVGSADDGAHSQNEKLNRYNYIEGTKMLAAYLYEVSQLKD
Sequence of UniProt Q9BY43 (Q9BY43 whole entry, looked up): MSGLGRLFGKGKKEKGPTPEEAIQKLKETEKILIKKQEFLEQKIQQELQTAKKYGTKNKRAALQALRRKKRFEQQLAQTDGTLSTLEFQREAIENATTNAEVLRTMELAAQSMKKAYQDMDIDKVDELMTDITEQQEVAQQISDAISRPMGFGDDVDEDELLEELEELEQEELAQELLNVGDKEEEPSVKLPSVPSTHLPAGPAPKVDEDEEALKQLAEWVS
Sequence of UniProt Q96DG6 (Q96DG6 whole entry, looked up): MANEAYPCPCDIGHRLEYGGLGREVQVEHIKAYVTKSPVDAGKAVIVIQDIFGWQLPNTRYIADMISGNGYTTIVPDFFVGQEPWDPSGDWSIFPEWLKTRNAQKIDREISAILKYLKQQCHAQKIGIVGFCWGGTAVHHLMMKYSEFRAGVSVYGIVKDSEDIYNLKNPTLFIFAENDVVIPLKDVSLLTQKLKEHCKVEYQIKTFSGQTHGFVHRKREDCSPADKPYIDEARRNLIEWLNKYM
Sequence of UniProt O95715 (O95715 whole entry, looked up): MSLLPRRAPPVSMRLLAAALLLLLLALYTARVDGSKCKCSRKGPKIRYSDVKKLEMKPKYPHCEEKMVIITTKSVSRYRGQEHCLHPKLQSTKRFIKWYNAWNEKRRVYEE
Sequence of UniProt Q13217 (Q13217 whole entry, looked up): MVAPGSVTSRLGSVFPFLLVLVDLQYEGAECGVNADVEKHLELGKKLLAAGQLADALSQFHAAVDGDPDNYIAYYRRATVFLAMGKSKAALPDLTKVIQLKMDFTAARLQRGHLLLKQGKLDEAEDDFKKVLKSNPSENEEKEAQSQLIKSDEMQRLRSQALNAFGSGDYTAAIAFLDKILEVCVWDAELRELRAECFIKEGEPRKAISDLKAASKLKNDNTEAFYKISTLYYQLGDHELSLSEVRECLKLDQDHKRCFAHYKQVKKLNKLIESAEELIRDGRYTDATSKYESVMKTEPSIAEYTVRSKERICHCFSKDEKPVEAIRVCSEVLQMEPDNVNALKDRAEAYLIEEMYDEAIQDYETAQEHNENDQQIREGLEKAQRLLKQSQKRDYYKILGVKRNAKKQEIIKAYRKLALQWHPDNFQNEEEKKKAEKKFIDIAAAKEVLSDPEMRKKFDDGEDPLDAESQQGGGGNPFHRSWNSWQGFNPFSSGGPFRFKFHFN
Sequence of UniProt P04080 (P04080 whole entry, looked up): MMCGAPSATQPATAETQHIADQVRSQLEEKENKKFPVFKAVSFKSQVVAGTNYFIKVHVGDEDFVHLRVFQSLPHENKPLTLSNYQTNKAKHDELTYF

| Target | log2 fold change [1] | log2 fold change [2] | log2 fold change [3] | log2 fold change [4] | log2 fold change [5] |
| --- | --- | --- | --- | --- | --- |
| DOCK10 (UniProt Q96BY6) | 0.053 | -0.018 | 0.062 | -0.109 | -0.491 |
| CXCL14 (UniProt O95715) | 0.002 | -0.088 | 0.128 | – | – |
| DDA1 (UniProt Q9BW61) | 0.073 | 0.024 | -0.016 | -0.003 | 0.029 |
| CUL1 (UniProt Q13616) | 0.017 | -0.027 | -0.007 | 0.016 | -0.001 |
| DENND6A (UniProt Q8IWF6) | -0.101 | -0.008 | -0.026 | 0.039 | 0.023 |
| CYP51A1 (UniProt Q16850) | 0.028 | -0.105 | -0.058 | -0.028 | -0.007 |
| DIAPH1 (UniProt O60610) | -0.005 | 0.013 | 0.015 | 0.007 | 0.023 |
| CNIH4 (UniProt Q9P003) | -0.355 | -0.301 | -0.017 | 0.11 | – |
| DOCK7 (UniProt Q96N67) | 0.071 | 0.095 | -0.017 | -0.011 | 0.012 |
| CIC (UniProt I3L2J0) | -0.03 | -0.034 | -0.109 | 0.042 | -0.02 |
| CIC (UniProt I3L1Q4) | 0.006 | 0.225 | – | – | – |
| CSTB (UniProt P04080) | -0.031 | -0.018 | -0.032 | -0.071 | -0.146 |
| COG7 (UniProt P83436) | -0.026 | 0.026 | 0.01 | -0.034 | 0.012 |
| DHFR (UniProt P00374) | -0.024 | 0.024 | 0.016 | 0.031 | 0.021 |
| DPY19L3 (UniProt Q6ZPD9) | 0.183 | -0.131 | -0.106 | – | – |
| CKAP5 (UniProt Q14008) | -0.008 | -0.019 | 0.01 | 0.014 | 0.048 |
| DLGAP5 (UniProt Q15398) | 0.029 | -0.006 | 0.009 | -0.036 | -0.015 |
| CSK (UniProt P41240) | -0.039 | -0.049 | -0.019 | -0.057 | -0.037 |
| DHRS11 (UniProt Q6UWP2) | -0.004 | 0.012 | 0.018 | 0.013 | 0.014 |
| DCUN1D4 isoform 3 (UniProt Q92564) | 0.084 | 0.087 | 0.055 | -0.139 | 0.055 |
| CIB1 (UniProt Q99828) | -0.128 | -0.272 (active) | -0.039 | 0.023 | 0.03 |
| DDX20 (UniProt Q9UHI6) | -0.008 | -0.064 | -0.006 | 0.027 | 0.077 |
| CTNND1 isoform 3 (UniProt O60716) | -0.021 | 0.035 | 0.058 | 0.036 | 0.028 |
| CNDP2 (UniProt Q96KP4) | 0.017 | 0.017 | -0.022 | -0.006 | -0.145 |
| CSNK1E (UniProt P49674) | -0.004 | -0.072 | -0.031 | 0.031 | -0.005 |
| CMIP (UniProt Q8IY22) | -0.012 | -0.006 | -0.002 | -0.029 | 0.032 |
| CHEK1 (UniProt O14757) | 0.025 | 0.021 | 0.006 | -0.04 | 0 |

| Target | log2 fold change [1] | log2 fold change [2] | log2 fold change [3] | log2 fold change [4] | log2 fold change [5] |
| --- | --- | --- | --- | --- | --- |
| CSAD isoform 3 (UniProt Q9Y600) | -0.081 | 0.137 | – | – | – |
| DDX54 isoform 2 (UniProt Q8TDD1) | -0.131 | 0.041 | 0.09 | 0.052 | 0.008 |
| DMAC2L (UniProt Q99766) | -0.031 | -0.048 | 0.057 | -0.005 | -0.061 |
| CHMP4A isoform 2 (UniProt Q9BY43) | 0.035 | -0.009 | 0.007 | -0.022 | -0.152 |
| DNAJC3 (UniProt Q13217) | 0.06 | -0.073 | -0.003 | -0.01 | 0.031 |
| DOK1 (UniProt Q99704) | 0.048 | -0.024 | -0.005 | 0.064 | -0.036 |
| CNOT2 (UniProt Q9NZN8) | 0.019 | -0.016 | -0.019 | -0.004 | 0.008 |
| CRABP2 (UniProt P29373) | -0.057 | -0.051 | 0.055 | -0.172 | -0.001 |
| CORO7 isoform 3 (UniProt P57737) | -0.003 | -0.006 | 0.033 | 0.018 | 0.036 |
| CMTM3 (UniProt Q96MX0) | 0.058 | -0.097 | -0.018 | 0.015 | -0.024 |
| CXXC1 isoform 2 (UniProt Q9P0U4) | 0.006 | 0.07 | 0.032 | -0.173 | 0.029 |
| DARS (UniProt P14868) | -0.01 | 0.001 | 0.037 | 0.043 | 0.025 |
| CMPK2 (UniProt Q5EBM0) | 0.008 | 0.091 | -0.024 | 0.039 | -0.098 |
| DNAJC5 (UniProt Q9H3Z4) | 0.032 | -0.015 | -0.034 | 0.009 | -0.308 |
| CHUK (UniProt O15111) | -0.02 | 0.032 | 0 | -0.026 | 0.015 |
| CNOT4 isoform 6 (UniProt O95628) | -0.042 | -0.02 | -0.028 | 0.051 | -0.004 |
| COG2 (UniProt Q14746) | -0.038 | -0.034 | 0.054 | 0.001 | 0.009 |
| CLP1 (UniProt Q92989) | -0.023 | -0.002 | -0.023 | 0.026 | -0.1 |
| CMBL (UniProt Q96DG6) | -0.01 | -0.011 | -0.027 | -0.041 | -0.078 |
| CSNK2B (UniProt P67870) | -0.02 | 0.024 | -0.068 | 0.03 | -0.016 |
| DDB2 (UniProt Q92466) | -0.025 | -0.026 | 0.034 | -0.027 | 0.006 |
| DNAH10 (UniProt Q8IVF4) | 0.069 | 0.014 | 0.095 | -0.081 | -0.274 |
| DCTN1 (UniProt Q14203) | -0.018 | -0.017 | -0.009 | 0 | 0.034 |
| CNST (UniProt Q6PJW8) | 0.041 | 0.019 | -0.018 | 0.004 | -0.031 |
| CSTF2 (UniProt P33240) | -0.027 | 0.021 | 0.055 | -0.032 | 0.01 |
| CYP24A1 (UniProt Q07973) | 0.02 | 0.142 | 0.096 | -0.136 | -0.262 |
| COASY isoform 2 (UniProt Q13057) | -0.049 | -0.002 | 0.03 | 0.07 | 0.01 |
